Source: PubChem BioAssay (EPA / NIEHS)
Records with an inconclusive call do not appear. Activity calls are given as the source filed them. How the source made its calls: active means hit-call score of the fitted dose curve at least 0.9, where 1 is the maximum; inconclusive means response in the unintended direction; inactive means score below 0.9.

Key:
[1] = molecular target: Androgen receptor (Homo sapiens) (UniProt P10275); assay: ATG_AR_TRANS: Attagene TRANS-FACTORIAL HepG2 Assay for human Androgen Receptor (AR) (AID 2282973); settings: HepG2 Attagene TRANS-FACTORIAL AR reporter transcription
Outline: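 HepG2 cells transiently transfected with AR-Gal4 chimera and GAL4-UAS reporter units; chemical exposure 24 h. Reporter mRNA quantified by RT-PCR with fluorescent labelling and capillary electrophoresis; gain-of-signal fitted against DMSO.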

[2] = molecular target: human Acetylcholinesterase (AChE), ACHE (gene 43) (UniProt P22303); assay: NVS_ENZ_hAChE: NovaScreen (NVS) Enzymatic Assay for human Acetylcholinesterase (AChE) (AID 2283129)
Outline: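 Actives from a duplicate single-point screen (25 uM) were followed up in concentration series. Enzyme activity read by absorbance (colorimetric) 0.33 hour after dosing, cell-free, normalized to DMSO, with loss of signal scored.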

Caspase-1 (Homo sapiens) = Caspase-1 (Homo sapiens) (UniProt P29466); assay: NVS_ENZ_hCASP1: NovaScreen (NVS) Enzymatic Assay for human Caspase 1 (CASP1) (AID 2283132)
Outline: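 Compounds were first tested in duplicate at 25 uM, with follow-up concentration series up to 50 uM. The bacterially expressed enzyme was read by fluorescence at 1 h post-dosing. Signal loss versus DMSO baseline indicates reduced enzyme activity.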

[3] = molecular target: human Caspase 2 (CASP2), CASP2 (gene 835) (UniProt P42575); assay: NVS_ENZ_hCASP2: NovaScreen (NVS) Enzymatic Assay for human Caspase 2 (CASP2) (AID 2283135)
Outline: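 Single-point duplicate testing at 25 uM preceded concentration series topping at 50 uM. Activity of the recombinant E. coli-derived protease was followed by fluorescent substrate cleavage 1 h post-dosing, relative to DMSO.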

[4] = molecular target: rat Acetylcholinesterase (AChE), Ache (gene 83817) (UniProt P37136); assay: NVS_ENZ_rAChE: NovaScreen (NVS) Enzymatic Assay for rat Acetylcholinesterase (AChE) (AID 2283233)
Outline: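 Compounds first screened at 25 uM in duplicate, then those passing threshold tested in concentration series up to 50 uM, against AChE from rat brain membranes. Enzyme activity read by absorbance at 0.33 h; inhibition scored versus DMSO.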

[5] = molecular target: rat Monoamine Oxidase, MAO-B, Peripheral (MAOBP), Maob (gene 25750) (UniProt P19643); assay: NVS_ENZ_rMAOBP: NovaScreen (NVS) Enzymatic Assay for rat Monoamine Oxidase, MAO-B, Peripheral (MAOBP) (AID 2283242)
[6] = system: rat Monoamine Oxidase, MAO-A, Central (MAOAC), gene 29253; assay: NVS_ENZ_rMAOAC: NovaScreen (NVS) Enzymatic Assay for rat Monoamine Oxidase, MAO-A, Central (MAOAC) (AID 2283243);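 further: potency refers to inhibition seen as signal drop below DMSO baseline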
Outline: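 Scintillation read-out of MAO-A activity in rat brain lysate, 1.5 h post-dosing. Primary single-concentration screen: 25 uM, duplicate; actives re-tested in concentration series. DMSO = negative control/baseline.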

[7] = molecular target: rat Neurotensin Receptor (NTS), Ntsr1 (gene 366274) (UniProt P20789); assay: NVS_GPCR_rNTS: NovaScreen (NVS) G Protein-Coupled Receptor Assay for rat Neurotensin Receptor (NTS) (AID 2283308)
Outline: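 Single-point duplicates at 25 uM, then concentration series to 50 uM max for hits, measured radioligand displacement on rat forebrain membrane preparations. Bound label counted by filtration scintillation at 1 h; signal loss relative to DMSO fitted.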

[8] = molecular target: rat Oxytocin Receptor (OXT), Oxtr (gene 25342) (UniProt P70536); assay: NVS_GPCR_rOXT: NovaScreen (NVS) G Protein-Coupled Receptor Assay for rat Oxytocin Receptor (OXT) (AID 2283330)
Outline: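 Binding to rat uterine membrane receptor was followed by scintillation counting of filter-trapped radioligand after 1 h. A 25 uM duplicate single-point screen preceded concentration series with a top of 50 uM. Signal loss was analysed relative to DMSO.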

[9] = molecular target: Norway rat Vesicular Monoamine Transporter (VMAT2), neurotransmitter transporter, Slc18a2 (gene 25549) (UniProt Q01827); assay: NVS_TR_rVMAT2: NovaScreen (NVS) Transporter Assay for Norway rat Vesicular Monoamine Transporter (VMAT2), neurotransmitter transporter (AID 2283376);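 further: actives lower the bound radioligand signal below the DMSO level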
Outline: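 Filter-based scintillation counting of radioligand bound to rat forebrain-derived VMAT2 protein, cell-free, 1 h post-dose. Signal loss relative to DMSO control scored; single-concentration duplicate screen (25 uM) followed by concentration-response testing of actives.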

[10] = molecular target: rat CYP1A2, Cyp1a2 (gene 24297) (UniProt P04799); assay: NVS_ADME_rCYP1A2: NovaScreen (NVS) CYP450-related Enzyme Activity (ADME) Assay for rat CYP1A2 (AID 2283115)
Outline: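 Primary testing ran in duplicate at 10 uM, with actives re-tested across concentration series. Fluorescence intensity from substrate turnover by recombinant protein, measured 1 hour post-dosing, with signal loss scored against acetonitrile vehicle.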

[11] = molecular target: human AMP-activated Protein Kinase, alpha 1 (AMPKa1), PRKAA1 (gene 5562) (UniProt Q13131); assay: NVS_ENZ_hAMPKa1: NovaScreen (NVS) Enzymatic Assay for human AMP-activated Protein Kinase, alpha 1 (AMPKa1) (AID 2283130)
Outline: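 Compounds were screened in duplicate at 25 uM, and those reaching ~30% inhibition were titrated up to 50 uM. The enzyme was recombinant human AMPKα1, and kinase turnover was read by fluorescence/mobility shift 1 h post-dosing as loss of signal versus DMSO.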

[12] = molecular target: human Aurora Kinase A - serine/threonine-protein Kinase 6 (AurA), AURKA (gene 6790) (UniProt O14965); assay: NVS_ENZ_hAurA: NovaScreen (NVS) Enzymatic Assay for human Aurora Kinase A - serine/threonine-protein Kinase 6 (AurA) (AID 2283142)
Outline: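 Recombinant human AurA activity read by fluorescence after mobility-shift separation of product from substrate; 1 hour incubation. Chemicals first run in duplicate at 25 uM, then concentration series to 50 uM if over threshold; fitted relative to DMSO.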

[13] = molecular target: human Fibroblast Growth Factor Receptor 1 (FGFR1), FGFR1 (gene 2260) (UniProt P11362); assay: NVS_ENZ_hFGFR1: NovaScreen (NVS) Enzymatic Assay for human Fibroblast Growth Factor Receptor 1 (FGFR1) (AID 2283159);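 on AC50: hits lower the signal so potencies describe inhibitors of the kinase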
Outline: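 Cell-free recombinant kinase with fluorescent substrate, product separated by electrophoretic mobility shift; read 1 hour after dosing, loss of signal relative to DMSO. Initial screen in duplicate at 25 uM, actives followed in concentration series.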

[14] = molecular target: human IkappaB Kinase alpha (IKKa), CHUK (gene 1147) (UniProt O15111); assay: NVS_ENZ_hIKKa: NovaScreen (NVS) Enzymatic Assay for human IkappaB Kinase alpha (IKKa) (AID 2283167)
Outline: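 Compounds first run in duplicate at 25 uM, those meeting threshold (e.g. 30% inhibition) retested to maximum 50 uM. Enzyme activity of recombinant IKKa measured by fluorescence with electrophoretic mobility shift separation, 1 hour post-dosing, DMSO baseline.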

[15] = molecular target: human MET Proto-Oncogene, Receptor Tyrosine Kinase (MET), MET (gene 4233) (UniProt P08581); assay: NVS_ENZ_hMet: NovaScreen (NVS) Enzymatic Assay for human MET Proto-Oncogene, Receptor Tyrosine Kinase (MET) (AID 2283180)
Outline: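 Hits from a 25 uM duplicate screen were retested in concentration series up to 50 uM. Enzyme activity was measured by fluorescence after electrophoretic separation of product from substrate, 1 h after compound addition, relative to DMSO.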

[16] = molecular target: human p21 Activated Kinase 4 (PAK4), PAK4 (gene 10298) (UniProt O96013); assay: NVS_ENZ_hPAK4: NovaScreen (NVS) Enzymatic Assay for human p21 Activated Kinase 4 (PAK4) (AID 2283189)
Outline: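 Extracted PAK4 enzyme activity read by fluorescence with mobility-shift separation 1 h after chemical addition. Duplicate single-concentration screen at 25 uM, DMSO as negative control.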

[17] = molecular target: human Phosphatase and Tensin Homolog (PTEN), PTEN (gene 5728) (UniProt P60484); assay: NVS_ENZ_hPTEN: NovaScreen (NVS) Enzymatic Assay for human Phosphatase and Tensin Homolog (PTEN) (AID 2283203)
Outline: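 Loss of fluorescent product signal after mobility-shift separation reports PTEN activity, recombinant human enzyme, 1 h after compound addition. Single 25 uM duplicate screen, then concentration-response on actives; DMSO baseline.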

[18] = molecular target: human Protein Tyrosine Phosphatase Non-receptor Type 2 (PTPN2), PTPN2 (gene 5771) (UniProt P17706); assay: NVS_ENZ_hPTPN2: NovaScreen (NVS) Enzymatic Assay for human Protein Tyrosine Phosphatase Non-receptor Type 2 (PTPN2) (AID 2283207)
Outline: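 Activity measured as fluorescence after mobility-shift separation of substrate and product, 1 h after compound. Duplicate single-point 25 uM primary testing, concentration series for actives; inhibition scored as signal loss relative to DMSO baseline.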

[19] = molecular target: human Protein Tyrosine Phosphatase Receptor Type C (PTPRC), PTPRC (gene 5788) (UniProt P08575); assay: NVS_ENZ_hPTPRC: NovaScreen (NVS) Enzymatic Assay for human Protein Tyrosine Phosphatase Receptor Type C (PTPRC) (AID 2283212)
Outline: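 Absorbance-based phosphatase activity of human PTPRC protein extracted from yeast was measured 1 h post-dosing. Compounds first tested at 25 uM in duplicate, then those passing threshold in singleton concentration series to 50 uM.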

[20] = molecular target: human Raf-1 Proto-Oncogene, serine/threonine Kinase (RAF1), RAF1 (gene 5894) (UniProt P04049); assay: NVS_ENZ_hRAF1: NovaScreen (NVS) Enzymatic Assay for human Raf-1 Proto-Oncogene, serine/threonine Kinase (RAF1) (AID 2283216)
Outline: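 Single-point screening at 25 uM (duplicate), followed by singleton concentration-response to 50 uM maximum for chemicals exceeding threshold. Enzyme activity from fluorescent substrate-product mobility-shift separation after 1 h, relative to DMSO.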

[21] = molecular target: human Tyrosine Protein Kinase Receptor Tie-2 (Tie2), TEK (gene 7010) (UniProt Q02763); assay: NVS_ENZ_hTie2: NovaScreen (NVS) Enzymatic Assay for human Tyrosine Protein Kinase Receptor Tie-2 (Tie2) (AID 2283225)
Outline: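 Substrate and product were separated by mobility shift and detected by fluorescence after a 1-hour reaction with recombinant Tie2. Chemicals passing a 25 uM single-point screen were titrated to a maximum of 50 uM. Results were normalized to DMSO baseline.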

[22] = molecular target: human Ephrin type-A Receptor 2 (EphA2), EPHA2 (gene 1969) (UniProt P29317); assay: NVS_ENZ_hEphA2: NovaScreen (NVS) Enzymatic Assay for human Ephrin type-A Receptor 2 (EphA2) (AID 2283155)
Outline: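 Enzyme activity of recombinant EphA2 read by fluorescence after mobility-shift separation, 1 h after dosing. Chemicals first tested at 25 uM (duplicate); those passing threshold run as concentration series, top 50 uM, single replicate, relative to DMSO.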

[23] = molecular target: Voltage-dependent N-type calcium channel subunit alpha-1B (Rattus norvegicus) (UniProt Q02294); assay: NVS_IC_rCaChN: NovaScreen (NVS) Ion Channel Assay for rat Calcium Channel, Type N (CaChN) (AID 2283317)
[24] = molecular target: Bile acid receptor (Homo sapiens) (UniProt Q96RI1); assay: NVS_NR_hFXR_Agonist: NovaScreen (NVS) Nuclear Receptor Binding Assay for human Farnesoid X Receptor Agonism (FXR) (AID 2283347)
Outline: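 Agonist-mode FXR assay read by time-resolved FRET 1 h after compound addition, using isolated human receptor protein without cells. Duplicate 25 uM single-point primary screen, concentration series for confirmed actives; DMSO as baseline.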

[25] = molecular target: rat Monoamine Oxidase, MAO-B, Central (MAOBC), Maob (gene 25750) (UniProt P19643); assay: NVS_ENZ_rMAOBC: NovaScreen (NVS) Enzymatic Assay for rat Monoamine Oxidase, MAO-B, Central (MAOBC) (AID 2283238)
Outline: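 Cell-free radiometric assay, rat brain lysate. Read-out: scintillation counts, 1.17 h post-dosing. Screen 25 uM in duplicate; actives (e.g. ≥30% inhibition) then singleton concentration-response, max 50 uM. Activity loss fitted relative to DMSO.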

Measured: AC50

Androgen receptor (Homo sapiens), sequence (P10275 whole entry, looked up, the tested form may be a part): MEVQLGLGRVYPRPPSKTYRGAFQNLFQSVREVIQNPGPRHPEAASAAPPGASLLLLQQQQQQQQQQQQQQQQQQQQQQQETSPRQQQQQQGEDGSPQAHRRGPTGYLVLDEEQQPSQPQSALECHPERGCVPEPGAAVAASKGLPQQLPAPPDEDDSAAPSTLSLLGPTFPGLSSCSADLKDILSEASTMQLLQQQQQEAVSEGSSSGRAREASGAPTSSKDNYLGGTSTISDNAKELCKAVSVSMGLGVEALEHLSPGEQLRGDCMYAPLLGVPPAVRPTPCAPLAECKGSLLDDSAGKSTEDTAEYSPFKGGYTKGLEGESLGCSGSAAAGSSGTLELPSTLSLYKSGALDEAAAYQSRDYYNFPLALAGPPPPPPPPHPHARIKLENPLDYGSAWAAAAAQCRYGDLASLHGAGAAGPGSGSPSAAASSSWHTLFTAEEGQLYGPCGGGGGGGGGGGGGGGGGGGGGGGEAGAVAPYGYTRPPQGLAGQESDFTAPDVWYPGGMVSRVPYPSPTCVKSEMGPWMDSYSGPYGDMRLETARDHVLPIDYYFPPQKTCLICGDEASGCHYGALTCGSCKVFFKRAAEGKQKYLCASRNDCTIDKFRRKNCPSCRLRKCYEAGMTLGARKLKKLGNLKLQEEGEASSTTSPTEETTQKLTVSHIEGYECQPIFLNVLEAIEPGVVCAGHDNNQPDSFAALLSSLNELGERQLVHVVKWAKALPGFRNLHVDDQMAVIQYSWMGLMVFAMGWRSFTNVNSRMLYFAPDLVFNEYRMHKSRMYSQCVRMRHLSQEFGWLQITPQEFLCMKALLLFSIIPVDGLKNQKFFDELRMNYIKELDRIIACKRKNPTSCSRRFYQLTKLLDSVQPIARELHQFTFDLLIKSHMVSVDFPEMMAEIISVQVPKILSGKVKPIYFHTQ
human Protein Tyrosine Phosphatase Receptor Type C (PTPRC), PTPRC (gene 5788), sequence (P08575 whole entry, looked up): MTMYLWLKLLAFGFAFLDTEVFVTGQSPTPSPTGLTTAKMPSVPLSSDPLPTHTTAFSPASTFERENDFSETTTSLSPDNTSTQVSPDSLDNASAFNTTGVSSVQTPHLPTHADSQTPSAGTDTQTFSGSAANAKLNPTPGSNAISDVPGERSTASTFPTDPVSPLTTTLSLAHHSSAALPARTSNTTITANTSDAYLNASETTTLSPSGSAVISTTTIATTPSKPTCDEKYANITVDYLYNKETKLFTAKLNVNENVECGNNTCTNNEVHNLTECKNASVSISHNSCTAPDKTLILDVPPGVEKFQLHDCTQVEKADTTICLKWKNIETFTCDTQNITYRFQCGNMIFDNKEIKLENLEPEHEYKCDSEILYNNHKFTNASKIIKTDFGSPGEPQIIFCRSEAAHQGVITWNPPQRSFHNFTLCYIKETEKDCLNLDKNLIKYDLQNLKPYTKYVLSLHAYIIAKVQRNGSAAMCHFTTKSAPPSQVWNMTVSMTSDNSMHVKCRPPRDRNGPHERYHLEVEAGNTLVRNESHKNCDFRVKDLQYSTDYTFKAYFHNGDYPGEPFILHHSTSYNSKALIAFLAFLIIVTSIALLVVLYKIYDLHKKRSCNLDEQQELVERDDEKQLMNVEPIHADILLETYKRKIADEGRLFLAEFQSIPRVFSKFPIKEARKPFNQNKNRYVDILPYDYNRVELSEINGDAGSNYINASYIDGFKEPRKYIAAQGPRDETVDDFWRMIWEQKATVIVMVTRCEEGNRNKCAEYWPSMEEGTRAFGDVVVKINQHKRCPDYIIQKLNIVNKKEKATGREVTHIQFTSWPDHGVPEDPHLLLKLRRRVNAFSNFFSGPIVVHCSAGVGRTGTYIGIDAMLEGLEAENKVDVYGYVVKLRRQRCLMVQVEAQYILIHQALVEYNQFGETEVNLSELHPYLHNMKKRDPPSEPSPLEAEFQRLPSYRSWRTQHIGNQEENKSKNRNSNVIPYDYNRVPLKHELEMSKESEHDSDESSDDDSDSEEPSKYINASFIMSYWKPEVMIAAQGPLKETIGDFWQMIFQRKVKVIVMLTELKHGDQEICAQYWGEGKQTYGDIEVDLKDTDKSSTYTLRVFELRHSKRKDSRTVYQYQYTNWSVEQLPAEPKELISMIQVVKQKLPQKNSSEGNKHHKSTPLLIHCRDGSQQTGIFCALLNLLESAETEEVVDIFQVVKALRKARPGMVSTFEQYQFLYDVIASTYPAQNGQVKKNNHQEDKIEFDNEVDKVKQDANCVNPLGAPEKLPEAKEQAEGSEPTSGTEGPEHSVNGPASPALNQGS
human Tyrosine Protein Kinase Receptor Tie-2 (Tie2), TEK (gene 7010), sequence (Q02763 whole entry, looked up): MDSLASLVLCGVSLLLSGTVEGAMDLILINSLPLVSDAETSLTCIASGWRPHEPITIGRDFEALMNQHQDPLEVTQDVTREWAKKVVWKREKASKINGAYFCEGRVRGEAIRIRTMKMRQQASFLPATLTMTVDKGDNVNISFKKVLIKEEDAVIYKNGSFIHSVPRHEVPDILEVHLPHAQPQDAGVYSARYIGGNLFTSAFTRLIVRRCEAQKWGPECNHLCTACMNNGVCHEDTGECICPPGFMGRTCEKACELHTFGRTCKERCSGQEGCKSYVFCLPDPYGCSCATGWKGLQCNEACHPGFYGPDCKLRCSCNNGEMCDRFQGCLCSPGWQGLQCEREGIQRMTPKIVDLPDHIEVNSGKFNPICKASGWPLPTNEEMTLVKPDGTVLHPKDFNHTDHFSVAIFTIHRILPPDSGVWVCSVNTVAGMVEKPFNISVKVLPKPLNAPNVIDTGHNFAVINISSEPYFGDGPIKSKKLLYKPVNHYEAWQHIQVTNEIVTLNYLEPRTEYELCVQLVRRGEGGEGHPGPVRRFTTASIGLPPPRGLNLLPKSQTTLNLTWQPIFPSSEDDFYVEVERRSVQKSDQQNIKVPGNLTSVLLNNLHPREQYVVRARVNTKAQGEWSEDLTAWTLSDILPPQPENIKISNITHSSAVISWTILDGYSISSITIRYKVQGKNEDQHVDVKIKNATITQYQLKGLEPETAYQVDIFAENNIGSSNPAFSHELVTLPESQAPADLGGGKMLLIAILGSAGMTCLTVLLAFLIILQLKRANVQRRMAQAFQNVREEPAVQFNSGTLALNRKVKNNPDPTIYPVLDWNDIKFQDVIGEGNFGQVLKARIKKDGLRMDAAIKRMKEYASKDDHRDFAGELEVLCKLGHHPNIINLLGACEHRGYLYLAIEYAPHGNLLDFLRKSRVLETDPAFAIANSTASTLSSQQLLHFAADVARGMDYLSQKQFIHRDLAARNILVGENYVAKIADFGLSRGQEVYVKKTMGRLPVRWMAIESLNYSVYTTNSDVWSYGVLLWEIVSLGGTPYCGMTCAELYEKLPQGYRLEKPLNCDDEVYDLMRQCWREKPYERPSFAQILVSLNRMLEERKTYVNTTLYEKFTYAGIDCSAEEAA
rat CYP1A2, Cyp1a2 (gene 24297), sequence (P04799 whole entry, looked up): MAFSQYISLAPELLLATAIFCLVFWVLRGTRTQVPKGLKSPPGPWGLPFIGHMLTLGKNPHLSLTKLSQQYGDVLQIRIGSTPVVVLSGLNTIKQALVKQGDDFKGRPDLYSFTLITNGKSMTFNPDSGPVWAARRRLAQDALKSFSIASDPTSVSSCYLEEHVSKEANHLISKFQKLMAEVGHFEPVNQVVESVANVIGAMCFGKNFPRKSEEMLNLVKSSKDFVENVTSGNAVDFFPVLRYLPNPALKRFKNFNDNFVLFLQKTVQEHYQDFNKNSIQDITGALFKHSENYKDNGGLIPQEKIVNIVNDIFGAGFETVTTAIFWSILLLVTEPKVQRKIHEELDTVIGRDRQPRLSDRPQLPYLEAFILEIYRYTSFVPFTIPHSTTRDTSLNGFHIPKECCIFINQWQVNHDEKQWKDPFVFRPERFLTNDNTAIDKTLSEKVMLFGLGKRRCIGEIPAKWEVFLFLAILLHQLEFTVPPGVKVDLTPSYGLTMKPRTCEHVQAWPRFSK
human Fibroblast Growth Factor Receptor 1 (FGFR1), FGFR1 (gene 2260), sequence (P11362 whole entry, looked up): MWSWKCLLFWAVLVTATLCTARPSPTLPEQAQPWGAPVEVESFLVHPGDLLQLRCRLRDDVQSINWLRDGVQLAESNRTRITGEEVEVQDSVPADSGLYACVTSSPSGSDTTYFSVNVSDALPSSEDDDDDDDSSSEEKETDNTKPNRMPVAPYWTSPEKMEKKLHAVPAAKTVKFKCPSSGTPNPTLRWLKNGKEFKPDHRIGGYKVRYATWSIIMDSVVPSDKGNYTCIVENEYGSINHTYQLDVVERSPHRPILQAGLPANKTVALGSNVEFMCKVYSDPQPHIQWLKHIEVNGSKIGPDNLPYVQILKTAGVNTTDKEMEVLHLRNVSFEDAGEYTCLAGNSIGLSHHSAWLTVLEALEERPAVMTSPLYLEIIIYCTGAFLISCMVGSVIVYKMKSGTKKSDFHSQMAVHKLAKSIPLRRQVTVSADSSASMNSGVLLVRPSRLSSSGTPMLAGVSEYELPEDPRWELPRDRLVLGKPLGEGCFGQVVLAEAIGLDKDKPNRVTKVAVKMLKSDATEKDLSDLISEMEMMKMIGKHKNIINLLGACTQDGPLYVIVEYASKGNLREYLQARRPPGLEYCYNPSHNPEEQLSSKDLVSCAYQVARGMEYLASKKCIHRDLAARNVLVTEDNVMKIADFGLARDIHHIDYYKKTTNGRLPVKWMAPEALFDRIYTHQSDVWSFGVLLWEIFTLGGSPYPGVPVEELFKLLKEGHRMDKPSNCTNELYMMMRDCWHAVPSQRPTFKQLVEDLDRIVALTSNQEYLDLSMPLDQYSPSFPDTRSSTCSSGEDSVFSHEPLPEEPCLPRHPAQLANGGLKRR
human Phosphatase and Tensin Homolog (PTEN), PTEN (gene 5728), sequence (P60484 whole entry, looked up): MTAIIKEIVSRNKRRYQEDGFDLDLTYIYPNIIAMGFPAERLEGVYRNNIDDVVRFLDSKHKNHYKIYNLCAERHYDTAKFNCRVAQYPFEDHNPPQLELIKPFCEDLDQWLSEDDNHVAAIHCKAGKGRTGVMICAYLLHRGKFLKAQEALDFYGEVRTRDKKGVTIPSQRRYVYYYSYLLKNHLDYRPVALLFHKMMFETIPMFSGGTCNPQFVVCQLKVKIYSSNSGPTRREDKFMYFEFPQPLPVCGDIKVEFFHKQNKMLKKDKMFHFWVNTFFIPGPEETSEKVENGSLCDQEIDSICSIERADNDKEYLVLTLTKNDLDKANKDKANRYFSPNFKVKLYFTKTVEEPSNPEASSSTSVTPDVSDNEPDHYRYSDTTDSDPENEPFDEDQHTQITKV

CN(C)c1ccc(C(=C2C=CC(=[N+](C)C)C=C2)c2ccc(N(C)C)cc2)cc1
active: [2] 6.48 µM | [3] 18.2 µM | [4] 17.1 µM | [5] 25 µM | [6] 25 µM | [7] 6.82 µM | [8] 20.9 µM | [9] 1.89 µM
inactive: [1] | Caspase-1 (Homo sapiens)

COc1ccc(C(=O)/C(Br)=C\C(=O)O)cc1
inactive: [1] | [10]

CCCCCCCCCCCCc1ccccc1S(=O)(=O)O
inactive: [1]
active: [11] 11.3 µM | [12] 9.88 µM | [13] 9.42 µM | [14] 31.7 µM | [15] 26.2 µM | [16] 18.1 µM | [17] 13.5 µM | [18] 19.9 µM | [19] 5.18 µM | [20] 26 µM | [21] 9.14 µM

O=Cc1ccccc1C=O
inactive: [1] | [22] | [16] | [4] | [23] | [9]
active: [19] 17.7 µM

COCC(C)OCC(C)O (configuration not stated)
inactive: [1] | [11] | [13] | [15] | [17] | [21] | [24]

CN(C)C(=O)Nc1ccc(Cl)c(Cl)c1
inactive: [1] | [10] | [25]
active: [6] 13.6 µM
